The list is not random: actives were taken first. Their share in the collection is about 2.9%.
Rango dissoc inh = prevents RanGTP from dissociating the Rango-importin beta complex; O95149+P62826; Biochemical FRET Rango-importin beta, RanGTP-induced dissociation; Potency, µM (titrated, usually from 46.1 µM), for the others: top-dose activity change, negative = inhibition; actives 0.071% (n = 340,000); AID 540253; further: potency means the concentration at half of the fitted maximal effect; % of control where 0% means no effect; nearly all actives have a fitted effect of over 45% in size
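Compounds sat 5 min at room temperature with 0.1 uM Rango biosensor plus 0.25 uM importin beta, then FRET pre-read. RanGTP-RCC1 (0.6 uM Ran, 2mM GTP, 0.2 uM RCC1) added for 45 min, and the CFP/YFP post-read measured blocked complex dissociation.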
TSG101-PTAP inh = blocks PTAP/TSG101 interaction to inhibit HIV-1 budding. Q99816. Fluorescence polarization, FITC-PTAP peptide / Tsg101 binding. Potency, µM (doses to about 115 µM), without a hit: at the highest dose activity change, negative = inhibition, most hits filed as inhibitors. 340,000 tested, under 10 active; active means well fitted inhibition curve with a large enough effect in the main read-out, with a control signal flat, not every such curve was filed as active; inconclusive means small, poorly fitted or top-dose-only effect, or effect the other way, or a change in a side signal; inactive means no such curve, though single readings can be large or run the other way; further: potency means the concentration at half of the fitted maximal effect; % of control where 0% means no effect
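Compounds were pin-transferred onto Tsg101 binding domain (10 uM final) in HEPES pH 7.5 buffer, then FITC-PTAP peptide was added at 50 nM final. After 20 min at RT, polarization reported peptide displacement across a qHTS concentration series.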
Mm-Cpn inhibitor = M. maripaludis TRiC chaperonin inhibition. purified Mm-Cpn ATPase, ADP Transcreener TR-FRET. Potency, µM (series often up to 76.9 µM), for inactives: at the highest dose activity, negative = inhibition, most hits filed as inhibitors. actives 0.031% (n = 330,000). AID 504842; active means well fitted inhibition curve with a large enough effect; inconclusive means small, poorly fitted or top-dose-only effect; further: potency means the concentration at half of the fitted maximal effect; on the % scale 0 is the no-effect control and ±100 the full control effect; nearly all actives have a fitted effect of over 80% in size
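Eu-cryptate anti-ADP/ADP-d2 competition gives a ratio inversely related to ADP. Enzyme at 25 nM was pre-exposed to compound for 10 min, then given 10 uM ATP for 30 min, 37°C throughout.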
Rango-impB inh = prevents formation of the Rango-importin beta complex; Q14974; Rango CFP/YFP FRET sensor + importin beta, 45 min; Potency, µM (titrated, usually from 92.2 µM), for inactives: at the top dose inhibition of complex formation; actives 0.031% (n = 340,000);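 further: potency means the concentration at half of the fitted maximal effect; 0% = DMSO wells and 100% = buffer wells lacking importin beta; nearly all actives have a fitted effect of over 15% in size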
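Inhibition scored from the CFP 486 nm/YFP 530 nm FRET ratio 45 min after adding 0.125 microM importin beta to 50 nM Rango biosensor preincubated 5 min with compound (room temperature, PBS with DTT, Tween-20, BSA). No-importin wells as positive control.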
D3 antag = antagonists of human D3 dopamine receptor. P35462. D3R cells, DiscoveRx beta-arrestin luminescence, antagonist mode; stronger effect = lower value. max response, negative = inhibition, %. actives 2.5% (n = 360,000); in the data active means max response below about -50%; inconclusive means no clear call, values can overlap the other calls; further: on the % scale 0 is the no-effect control and ±100 the full control effect
Target sequence (P35462 whole entry, looked up): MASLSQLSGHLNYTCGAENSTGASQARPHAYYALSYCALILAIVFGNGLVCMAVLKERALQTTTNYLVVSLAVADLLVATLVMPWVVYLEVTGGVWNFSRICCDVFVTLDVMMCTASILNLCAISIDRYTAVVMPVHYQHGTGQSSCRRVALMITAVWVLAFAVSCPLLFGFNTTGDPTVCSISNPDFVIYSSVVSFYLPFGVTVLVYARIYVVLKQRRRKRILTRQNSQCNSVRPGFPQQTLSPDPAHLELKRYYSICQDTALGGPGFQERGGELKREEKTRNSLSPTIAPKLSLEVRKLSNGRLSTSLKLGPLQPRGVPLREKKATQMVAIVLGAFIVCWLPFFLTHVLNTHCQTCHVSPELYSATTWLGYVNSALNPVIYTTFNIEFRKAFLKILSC
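Cells expressing the human receptor were seeded at 1500 cells/well, incubated overnight at 37 degrees C in 5% CO2, then exposed to library compounds with dopamine controls for 90 minutes at 37 degrees C before luminescent detection.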
DRD3 agonist = agonists of human D3 dopamine receptor. D3R DiscoveRx beta-arrestin cells, luminescence, 90 min. max activation, %. actives 0.58% (n = 410,000). AID 652048; in the data active means max activation above about 30%; further: 0% is about no effect
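Cells at 1500/well, incubated overnight, then treated with pinned compounds (dopamine as control) for 90 min at 37 degrees C. DiscoveRx reagent added for 30 - 60 minutes at room temperature; luminescence read.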
Numbers without * were called inactive; ? = inconclusive; · = no result shown. Unless noted, the call rests on the fitted dose curve.

SMILES	Rango dissoc inh	TSG101-PTAP inh	Mm-Cpn inhibitor	Rango-impB inh	D3 antag	DRD3 agonist
CCN1CCN(c2nc3c(S(=O)(=O)c4ccc(C)cc4)nnn3c3ccsc23)CC1	·	·	·	·	·	-2.5
CN1CCN(c2ccc(CNC(=O)c3cccc4c(-c5ccc(F)c(F)c5)coc34)cc2)CC1	·	·	·	·	-83.1*	-14.5
O=C1C=CC(=O)N1c1ccc(OC(F)F)cc1	-0.5%	-3.5%	0.7%	0.0%	-54.6*	-20.2
CC1=CC(=C(C#N)c2nc3ccccc3s2)C=C(C)N1Cc1ccco1	?	?	0.2%	?	-56.2*	-17.5
Cc1sc2ncn(CC(=O)N(C)c3ccc(Br)cc3)c(=O)c2c1S(=O)(=O)N1CCC(C)CC1	·	·	·	·	·	0.2
CC(C)(C)c1ccc(C(=O)CC(=O)c2cc(Cl)ccc2O)cc1	6.8%	-1.5%	-1.7%	?	-57.0*	-4.9
COc1ccc(CN2CCC(=O)N([C@H](CO)Cc3ccccc3)CC2)cc1	-18.0%	-1.2%	0.8%	3.2%	-28.0	-23.5
COc1ccc(-n2nnnc2C(c2cccc3ccccc23)N2CCN(C/C=C/c3ccccc3)CC2)cc1 (stereo not given)	·	·	·	·	-92.0*	-23.8
CCCCCCCCCCCCCCCCCCOCC(COP(=O)([O-])OCC[N+](C)(C)C)OC (stereo not given)	·	·	·	·	·	5.5
O=[N+]([O-])c1ccc(OCCCCN2CCCCC2)cc1	0.5%	-0.8%	-0.3%	6.4%	-57.7*	-12.1
Nc1ccn(C2CO[C@H](CO)O2)c(=O)n1 (stereo not given in full)	·	·	·	·	·	2.6
O=C(Nc1ccccc1N1CCOCC1)C1=NN(c2ccccc2)C(=O)CC1	-19.8%	-4.3%	-4.0%	-2.4%	-51.7*	-3.9
CN(C)CCCNc1oc(-c2ccc(Cl)cc2)nc1S(=O)(=O)c1ccccc1	4.2%	1.0%	1.0%	-4.7%	-73.1*	-28.6
COc1ccc(CNS(=O)(=O)c2cc(Br)cc3c2N(C(C)=O)C(C)C3)cc1 (stereo not given)	12.8%	0.1%	-0.5%	-1.6%	-89.0*	0.0
O=C(Nc1ccc(C(F)(F)F)cc1)C1CCCN(c2cnccn2)C1 (stereo not given)	·	·	·	·	·	2.6
OCCC1CN(C2CSCCSC2)CCN1Cc1ccccc1 (stereo not given)	-2.3%	-1.0%	-1.8%	-7.0%	-4.0	-14.8
Cc1cc(NC(=O)CN(C)S(=O)(=O)c2ccc3c(c2)CCC(=O)N3)ccc1Br	·	·	·	·	·	-1.1
S=C(Nc1ccc(CN2CCCCC2)cc1)Nc1cccc(Cl)c1Cl	-5.9%	-0.3%	-2.2%	-1.8%	-75.8*	-54.8
CC1CCC2C(=O)N(c3ccc(NC4CCN(Cc5ccccc5)CC4)c([N+](=O)[O-])c3)C(=O)C2C1 (stereo not given)	14.2%	-0.7%	0.7%	-0.8%	-50.1*	-22.5
Cc1cnc(CN2CCCC(C(=O)c3ccc4c5c(cccc35)CC4)C2)[nH]1 (stereo not given)	3.7%	0.4%	1.9%	-3.3%	-53.3*	-17.1
CCN(CC)CCCNC(=O)c1nn(-c2ccc(OC)cc2)c(=O)c2c1c1ccccc1n2C	·	·	·	·	·	2.7
CCc1ccc2oc(-c3cccc(N)c3)nc2c1	29.2%	-0.8%	-0.9%	0.3%	-52.2*	-4.5
CC1CC(N(C(=O)c2ccco2)c2ccccc2)c2ccccc2N1 (stereo not given)	11.3%	1.5%	1.8%	0.0%	-58.0*	-17.9
CN(Cc1ccccc1)C(=O)Cn1ncc2c3ccccc3n(Cc3cccc(Cl)c3)c2c1=O	·	·	·	·	·	-2.3
CCS(=O)(=O)c1ncc(Cl)c(C(=O)Nc2ccccc2)n1	·	·	·	·	·	-23.0
SMILES	Rango dissoc inh	TSG101-PTAP inh	Mm-Cpn inhibitor	Rango-impB inh	D3 antag	DRD3 agonist
COC(=O)[C@H]1[C@H]2C[C@@H]3c4[nH]c5cc(OC)ccc5c4CCN3C[C@H]2C[C@@H](OC(=O)c2cc(OC)c(OC)c(OC)c2)[C@@H]1OC	11.6µM*	5.3%	-1.8%	?	22.8	-0.8
Cc1cccc(NC(=O)COC(=O)c2ccc3c(=O)n4c(nc3c2)CCC4)c1	0.0%	-1.8%	-2.0%	?	-2.1	1.9
CCCCC(=O)Nc1ccccc1C(=O)OCc1cc(=O)n2nc(C3CCCCC3)sc2n1	·	·	·	·	·	-14.4
CCC1CN(C(=O)N2CCC(C(=O)NCc3cccc(F)c3)CC2)c2cc(C)ccc2O1 (stereo not given)	·	·	·	·	·	7.8
CCN(CC)CCNC(=O)c1c(C)[nH]c(/C=C2\C(=O)Nc3ccc(F)cc32)c1C	·	·	·	·	·	-16.0
CC1(c2nc3ccccc3[nH]2)c2ccccc2C(=O)N1Cc1ccccc1 (stereo not given)	·	·	·	·	-55.3*	-7.1
CCc1nc2c(OCCC3CCCCC3)cccn2c1N(C=O)Cc1ccc(OC)cc1	·	·	·	·	-76.7*	-12.2
C=CCOc1ccccc1CN1CCCN(C)CC1	2.2%	-7.8%	-17.8%	1.0%	-28.2	-16.0
CCOc1ccc(OCC)c(NC(=O)CCCN2C(=S)NC(C)(C)CC2C)c1 (stereo not given)	3.3%	2.2%	-0.2%	6.8%	-55.9*	0.5
O=C(Cn1cc(S(=O)(=O)c2ccc(Cl)cc2)c(=O)c2ccccc21)Nc1ccc2c(c1)OCO2	·	·	·	·	·	-3.6
CN(C)S(=O)(=O)c1cc(NC(=O)CN2CCN(c3ccccc3)CC2)ccc1Cl	2.8%	0.1%	0.3%	3.9%	8.7	63.7*
CCN(CCNC(=O)C1CCCN(S(=O)(=O)c2cnc[nH]2)C1)c1ccccc1 (stereo not given)	-4.1%	-0.4%	2.7%	-2.4%	28.2	1.5
COc1ccc(NC(=O)CSc2oc(-c3ccco3)nc2S(=O)(=O)c2ccccc2)c(OC)c1	·	·	·	·	·	6.6
Cc1noc(NS(=O)(=O)c2ccc(NC(=O)c3ccc(Br)o3)cc2)c1C	?	1.0%	-3.9%	2.5%	-71.6*	-0.2
COc1cc(NC(=O)C(CC(C)C)NS(=O)(=O)c2ccc3c(c2)CCCC(=O)N3)cc(OC)c1 (stereo not given)	·	·	·	·	·	4.6
CN(C)c1ccc(-c2ccnc3c2CC(C)(C(=O)Nc2ccc(Cl)cc2)O3)cc1 (stereo not given)	·	·	·	·	-1.7	0.4
CC(C)Cn1c(CCCNC(=O)c2ccc(F)cc2)nc2ccccc21	-1.1%	-1.1%	-2.0%	0.8%	-4.1	-10.1
CCCCCc1ccc(C(=O)CCCC)c(=S)[nH]1	-1.9%	0.1%	-6.3%	1.0%	-25.8	30.5*
CCN(CC)S(=O)(=O)c1cc(NC(=O)CN2CCN(c3ccccn3)CC2)ccc1C	-9.9%	-8.6%	-3.5%	-2.2%	6.1	90.9*
